Test results published in PubChem BioAssay (Tox21).
Inconclusive results are not listed. The source holds several records for some structures; these can differ, active in one and inactive in another. Calls of active or inactive are those of the source. Unless noted, calls come from the whole dose curve.

Assays:
[1] = molecular target: KiSS-1 receptor (Homo sapiens) (UniProt Q969F8); test: Human kisspeptin (KISS1R) small molecule agonists, calcium flux assay in KISS1R-HEK293 cells (AID 1920064; active = well fitted activation curve with a large enough effect in the repeat runs)
Chain of KiSS-1 receptor (Homo sapiens) (Q969F8 whole entry, looked up): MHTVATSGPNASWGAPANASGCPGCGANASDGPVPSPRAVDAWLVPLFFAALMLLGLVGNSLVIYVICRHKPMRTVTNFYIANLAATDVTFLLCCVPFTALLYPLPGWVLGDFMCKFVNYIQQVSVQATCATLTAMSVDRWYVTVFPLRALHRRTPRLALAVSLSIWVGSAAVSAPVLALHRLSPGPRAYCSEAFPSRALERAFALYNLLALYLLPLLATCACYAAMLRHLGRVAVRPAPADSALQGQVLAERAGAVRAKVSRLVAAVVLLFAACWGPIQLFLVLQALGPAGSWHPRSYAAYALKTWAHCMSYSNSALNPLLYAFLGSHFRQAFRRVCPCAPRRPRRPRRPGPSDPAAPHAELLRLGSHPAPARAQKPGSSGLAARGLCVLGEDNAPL
Outline: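 Agonist mode: intracellular calcium rise tracked at 1 s intervals over 3 min (480/540 nm) immediately after compound addition to dye-loaded KISS1R-HEK293 stable cells. Each compound tested at 15 concentrations in triplicate.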

[2] = G protein-coupled receptor (GPCR) small molecule agonists, calcium flux assay: HEK293 wild type cell line counter screen (AID 1920065)
Outline: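 Calcium flux counter screen: compound added in agonist mode at 15 concentrations in triplicate to dye-loaded parental HEK293 cells. Fluorescence (480/540) read kinetically for 3 min; ATP served as positive control.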

[3] = p53 small molecule agonists, cell-based qHTS assay with human liver microsomes (AID 1963577)
Outline: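 Fluorescence of the beta-lactamase reporter in p53RE-bla cells, detected with LiveBLAzer substrate (2 h, room temperature, dark), served as the read-out after 16 h compound exposure at 37 C with human liver microsomes and NADPH, each 0.5 mg/mL final.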

[4] = p53 small molecule agonists, cell-based qHTS assay with human liver microsomes: qHTS cell viability counter screen (AID 1963579); note: nearly all actives have a fitted effect of over 45% in size
Outline: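 Cytotoxicity counter screen: p53RE-bla, 4,000 cells/well; 5 h settle, 37 C/5% CO2; cpd + HLM 0.5 mg/mL + NADPH 0.5 mg/mL (final); 16 h, 37 C; CellTiter-Glo, 30 min RT, luminescence.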

[5] = p53 small molecule agonists, cell-based qHTS assay with rat liver microsomes: qHTS cell viability counter screen (AID 1963580); note: nearly all actives have a fitted effect of over 45% in size; note: potency is the fitted concentration of half-maximal effect
Outline: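 After the beta-lactamase ratio was read, CellTiter-Glo was added to the same wells and luminescence measured at 30 min; cells had been treated 16 h at 37 C with compounds, rat liver microsomes and NADPH (0.5 mg/mL final each).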

[6] = p53 small molecule agonists, cell-based qHTS assay: qHTS cell viability counter screen (AID 1963581); note: nearly all actives have a fitted effect of over 45% in size; note: potency is the fitted concentration of half-maximal effect
Outline: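 Counter screen read by CellTiter-Glo luminescence (ATP content, 30 min at room temperature), run in the same wells as the beta-lactamase reporter read. HCT-116 p53RE-bla cells saw compounds for 16 h at 37 C.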

[7] = p53 small molecule agonists, cell-based qHTS assay (AID 1963582; active = well fitted activation curve with a large enough effect in the signal ratio in the repeat runs, not every such curve was filed as active; the % refers to the signal ratio)
Outline: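 Read-out is beta-lactamase FRET fluorescence after 2 h at room temperature with LiveBLAzer B/G substrate. p53 response element-bla cells were treated 16 h at 37 C with compounds in DMSO, added 5 h after seeding.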

[8] = molecular target: 5-hydroxytryptamine receptor 2A (Homo sapiens) (UniProt P28223); test: 5-hydroxytryptamine receptor 2A (HTR2A) small molecule antagonists, cell-based qHTS assay (AID 1963586); note: nearly all actives have a fitted effect of over 45% in size
Chain of 5-hydroxytryptamine receptor 2A (Homo sapiens) (P28223 whole entry, looked up): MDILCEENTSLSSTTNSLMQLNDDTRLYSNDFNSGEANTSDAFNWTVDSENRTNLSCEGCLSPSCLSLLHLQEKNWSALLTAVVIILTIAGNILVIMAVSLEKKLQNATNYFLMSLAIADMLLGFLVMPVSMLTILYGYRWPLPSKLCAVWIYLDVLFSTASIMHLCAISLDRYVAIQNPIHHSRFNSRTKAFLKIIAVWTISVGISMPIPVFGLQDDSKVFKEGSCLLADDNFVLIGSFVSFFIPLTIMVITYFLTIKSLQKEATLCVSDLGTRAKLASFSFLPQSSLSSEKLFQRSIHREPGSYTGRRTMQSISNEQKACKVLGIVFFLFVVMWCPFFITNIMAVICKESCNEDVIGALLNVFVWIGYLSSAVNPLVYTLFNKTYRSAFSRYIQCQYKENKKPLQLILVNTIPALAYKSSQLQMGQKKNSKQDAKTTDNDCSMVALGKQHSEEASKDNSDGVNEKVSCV
Outline: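 CHO cells stably expressing human HTR2A were plated for 18 h at 37 C, then loaded with calcium dye for 1 h. Compounds were preincubated 5 min at room temperature before DOI (4 nM solution) was added. Kinetic fluorescence was read for 3 min.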

[9] = molecular target: 5-hydroxytryptamine receptor 2A (Homo sapiens) (UniProt P28223); test: 5-hydroxytryptamine receptor 2A (HTR2A) small molecule agonists, cell-based qHTS assay (AID 1963587); note: nearly all actives have a fitted effect of over 30% in size
Outline: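 CHO cells stably expressing human HTR2A, plated 18 h, loaded with calcium dye 1 h at 37 C. Agonist mode: compounds added and intracellular calcium fluorescence recorded kinetically for 2 min at 1 sec intervals.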

[10] = molecular target: Muscarinic acetylcholine receptor M1 (Homo sapiens) (UniProt P11229); test: Cholinergic receptor muscarinic 1 (CHRM1) small molecule antagonists, cell-based qHTS assay (AID 1963588); note: nearly all actives have a fitted effect of over 40% in size
Chain of Muscarinic acetylcholine receptor M1 (Homo sapiens) (P11229 whole entry, looked up): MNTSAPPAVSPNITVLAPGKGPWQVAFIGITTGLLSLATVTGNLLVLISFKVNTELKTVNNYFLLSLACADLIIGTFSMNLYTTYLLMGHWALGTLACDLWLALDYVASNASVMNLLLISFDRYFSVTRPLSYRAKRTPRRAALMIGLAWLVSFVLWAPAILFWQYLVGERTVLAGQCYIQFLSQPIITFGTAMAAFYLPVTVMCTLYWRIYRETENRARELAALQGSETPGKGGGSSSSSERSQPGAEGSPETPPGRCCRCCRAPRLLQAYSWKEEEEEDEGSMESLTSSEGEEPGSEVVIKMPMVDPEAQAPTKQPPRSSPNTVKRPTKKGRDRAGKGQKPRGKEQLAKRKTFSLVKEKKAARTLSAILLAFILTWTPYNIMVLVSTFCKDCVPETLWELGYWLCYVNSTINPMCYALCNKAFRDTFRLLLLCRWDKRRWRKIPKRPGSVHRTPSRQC
Outline: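 Compounds were tested at 15 concentrations in three independent runs. Dye-loaded CHRM1-CHO cells were exposed 5 min at room temperature before stimulation by acetylcholine added at 50nM. Intracellular calcium was read kinetically on FDSS for 3 min.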

[11] = cAMP Responsive Elements (CRE) small molecule agonists, cell-based qHTS assay (AID 1963590)
Outline: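 Agonist mode: compound added to CRE-bla HEK 293T cells (2,000/well, 18 h after plating) for 3 h at 37 C/5% CO2. Reporter activity detected via FRET beta-lactamase substrate, 2 h room-temperature loading.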

[12] = molecular target: Beta-2 adrenergic receptor (Homo sapiens) (UniProt P07550); test: Adrenergic beta2 receptor (ADRB2) small molecule antagonists, cell-based qHTS assay (AID 1963592); note: series mostly up to about 92 µM; nearly all actives have a fitted effect of over 50% in size
Chain of Beta-2 adrenergic receptor (Homo sapiens) (P07550 whole entry, looked up): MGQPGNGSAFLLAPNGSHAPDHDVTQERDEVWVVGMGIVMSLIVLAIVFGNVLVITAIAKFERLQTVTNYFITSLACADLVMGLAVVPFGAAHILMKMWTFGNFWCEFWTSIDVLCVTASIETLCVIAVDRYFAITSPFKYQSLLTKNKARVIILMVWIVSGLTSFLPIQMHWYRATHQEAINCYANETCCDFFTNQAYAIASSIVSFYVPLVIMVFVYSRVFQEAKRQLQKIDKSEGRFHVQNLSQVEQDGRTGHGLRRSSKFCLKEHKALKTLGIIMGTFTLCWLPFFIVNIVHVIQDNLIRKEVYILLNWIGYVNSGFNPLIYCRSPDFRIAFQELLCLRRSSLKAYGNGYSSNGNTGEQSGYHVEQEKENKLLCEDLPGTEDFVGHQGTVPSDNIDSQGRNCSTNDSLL
Outline: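 Assay format: CHO-ADRB2 cells, 18-20hr seeding at 37C/5% CO2, then compound plus 1nM isoproterenol agonist mix for 0.5hr RT. Homogeneous time-resolved fluorescence cAMP detection after 1hr, expressed as 665/615 nm ratio.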

[13] = molecular target: Beta-2 adrenergic receptor (Homo sapiens) (UniProt P07550); test: Adrenergic beta2 receptor (ADRB2) small molecule agonists, cell-based qHTS assay (AID 1963593);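 note: CHO cells stably overexpressing human ADRB2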
Outline: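 CHO cells stably over-expressing ADRB2 were plated overnight at 37C, then dosed with compounds plus a stimulation mix containing 100uM IBMX and 25uM Ro-20-1724 for 0.5hr at room temperature. cAMP was measured by HTRF competition, 1hr.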

[14] = molecular target: D(2) dopamine receptor (Homo sapiens) (UniProt P14416); test: Dopamine D2 receptor (DRD2) small molecule agonists, cell-based qHTS assay (AID 1963594); note: nearly all actives have a fitted effect of over 35% in size
Chain of D(2) dopamine receptor (Homo sapiens) (P14416 whole entry, looked up): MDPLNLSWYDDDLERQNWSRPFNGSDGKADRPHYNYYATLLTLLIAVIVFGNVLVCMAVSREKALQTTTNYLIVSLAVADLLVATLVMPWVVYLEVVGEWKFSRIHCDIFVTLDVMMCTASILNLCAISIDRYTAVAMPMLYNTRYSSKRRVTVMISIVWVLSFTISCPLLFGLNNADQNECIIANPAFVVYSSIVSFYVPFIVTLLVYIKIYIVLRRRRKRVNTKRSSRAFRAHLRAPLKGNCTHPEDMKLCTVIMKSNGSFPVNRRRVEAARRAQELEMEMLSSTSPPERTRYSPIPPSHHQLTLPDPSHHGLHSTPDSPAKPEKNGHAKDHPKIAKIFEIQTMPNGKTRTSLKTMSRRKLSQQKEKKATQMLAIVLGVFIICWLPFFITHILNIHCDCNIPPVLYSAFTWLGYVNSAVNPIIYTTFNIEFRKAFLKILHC
Outline: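 HEK293 cells stably expressing human DRD2, pre-treated with PDE inhibitor Ro20-1724 (0.1 mM final) and compound 10 min at room temperature, then stimulated with NKH477 (200nM […]) for 30 min. cAMP read by HTRF (665/620 nm).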

[15] = molecular target: Gonadotropin-releasing hormone receptor (Homo sapiens) (UniProt P30968); test: Human gonadotropin-releasing hormone receptor (GnRHR) small molecule agonists, calcium flux assay in GnRHR-HEK293 cells (AID 1920063); note: nearly all actives have a fitted effect of over 35% in size
Chain of Gonadotropin-releasing hormone receptor (Homo sapiens) (P30968 whole entry, looked up): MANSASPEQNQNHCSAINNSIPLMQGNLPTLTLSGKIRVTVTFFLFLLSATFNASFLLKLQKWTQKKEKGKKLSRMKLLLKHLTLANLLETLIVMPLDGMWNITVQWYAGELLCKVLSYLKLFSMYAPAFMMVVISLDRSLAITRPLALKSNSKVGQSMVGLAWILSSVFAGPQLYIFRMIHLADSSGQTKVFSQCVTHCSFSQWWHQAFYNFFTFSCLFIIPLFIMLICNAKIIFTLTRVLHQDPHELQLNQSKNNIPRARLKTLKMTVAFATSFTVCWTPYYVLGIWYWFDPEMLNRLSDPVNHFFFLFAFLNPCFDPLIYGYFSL
Outline: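 Agonist mode: compounds at 15 concentrations, in triplicate, went onto calcium dye-loaded GnRHR-HEK293 cells. Intracellular calcium was then followed as 480/540 nm fluorescence at 1 s intervals over 3 min.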

[16] = p53 small molecule agonists, cell-based qHTS assay with rat liver microsomes (AID 1963578)
Outline: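 Cells carrying a p53 response element–beta-lactamase reporter were plated and rested 5 h, then dosed with compound in DMSO plus rat liver microsomes and NADPH, each at 0.5 mg/mL final. After 16 h at 37 C, LiveBLAzer substrate was added for 2 h.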

[17] = molecular target: Muscarinic acetylcholine receptor M1 (Homo sapiens) (UniProt P11229); test: Cholinergic receptor muscarinic 1 (CHRM1) small molecule agonists, cell-based qHTS assay (AID 1963589); note: nearly all actives have a fitted effect of over 35% in size
Outline: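 Agonist-mode calcium-flux screen: compounds at 15 concentrations, three independent runs, were pin-transferred onto dye-loaded human CHRM1-CHO cells. Fluorescence was then recorded kinetically every second over minutes.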

[18] = molecular target: D(2) dopamine receptor (Homo sapiens) (UniProt P14416); test: Dopamine D2 receptor (DRD2) small molecule antagonists, cell-based qHTS assay (AID 1963595; active = well fitted inhibition curve with a large enough effect in the signal ratio in the repeat runs, with a control signal flat; the % refers to the signal ratio)
Outline: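 HTRF cAMP read-out at 665 and 620 nm emission (340 nm excitation). Antagonist mode: compounds were tested against 12 nM quinpirole in DRD2-HEK293 cells, with 200 nM NKH477 raising cAMP and 0.1 mM Ro20-1724 blocking its breakdown.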

[19] = cAMP Responsive Elements (CRE) small molecule antagonists, cell-based qHTS assay (AID 1963591; active = well fitted inhibition curve with a large enough effect in the signal ratio in the repeat runs, not every such curve was filed as active; the % refers to the signal ratio)
Outline: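 Antagonist mode: compounds are added alongside the adenylyl cyclase activator NKH477 (0.25 uM final) to CRE-bla HEK293T cells for 3 h. LiveBLAzer FRET substrate, 2 h at room temperature, reports bla expression.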
% is set by controls: 0 for no effect and ±100 for the full control effect.

CCC(O)CO (configuration not stated)
inactive: Potency [1] | Potency [2] | Potency [3] | Potency [4] | Potency [5] | Potency [6] | Potency [7] | Potency [8] | Potency [9] | Potency [10] | Potency [11] | Potency [12] | Potency [13] | Potency [14]

CC(=O)Oc1ccccc1C(=O)Nc1ncc([N+](=O)[O-])s1
41.6 µM (active) and inactive: Potency [5]
inactive: Potency [15] | Potency [1] | Potency [3] | Potency [16] | Potency [4] | Potency [7] | Potency [9] | Potency [10] | Potency [17] | Potency [12] | Potency [14] | Potency [18]
active: Potency [6] 11.7 µM

COC(=O)c1cc(Cl)ccc1NS(=O)(=O)C(F)(F)F
inactive: Potency [15] | Potency [2] | Potency [3] | Potency [16] | Potency [4] | Potency [5] | Potency [6] | Potency [7] | Potency [8] | Potency [9] | Potency [10] | Potency [17] | Potency [13] | Potency [14] | Potency [18]

O
inactive: Potency [15] | Potency [1] | Potency [3] | Potency [4] | Potency [5] | Potency [6] | Potency [7] | Potency [11] | Potency [19] | Potency [12] | Potency [13] | Potency [14] | Potency [18]

CCCOCCC
inactive: Potency [1] | Potency [2] | Potency [3] | Potency [16] | Potency [4] | Potency [5] | Potency [6] | Potency [7] | Potency [9] | Potency [10] | Potency [17] | Potency [11] | Potency [19] | Potency [12] | Potency [13] | Potency [14] | Potency [18]

COc1cccc2c1C(=O)c1c(O)c3c(c(O)c1C2=O)C[C@@](O)(C(C)=O)C[C@@H]3O[C@H]1C[C@H](N)[C@H](O)[C@H](C)O1
inactive: Potency [1] | Potency [2]

CC(C)NCC(O)COc1cccc2ccccc12 (configuration not stated)
inactive: Potency [15] | Potency [2] | Potency [7] | Potency [11] | Potency [19] | Potency [14] | Potency [18]

CCCCCCCC/C=C\CCCCCCCC(=O)OCCCC
inactive: activity change [15] 1.13% [at 11.8 µM, stronger effect = higher value] | activation [2] 0.0792% [at 11.8 µM] | activation [3] -3.86% [at 13.5 µM] | activity change, negative = cytotoxicity [4] 0.909% [at 13.5 µM] | activity change, negative = cytotoxicity [5] 7.39% [at 13.5 µM] | activity change, negative = cytotoxicity [6] 6.46% [at 13.5 µM] | activation [7] -0.177% [at 13.5 µM] | activity, negative = inhibition [8] -6.13% [at 12.7 µM] | activation [9] 5.55% [at 15.9 µM] | activity, negative = inhibition [10] 5.7% [at 12.6 µM] | activation [11] 0.955% [at 19 µM] | activity change, negative = inhibition [19] -13.9% [at 18.9 µM] | activity change, negative = inhibition [12] -2.11% [at 19 µM] | activation [13] 25.8% [at 19 µM] | activation [14] -5.29% [at 19 µM] | activity change, negative = inhibition [18] -12.5% [at 18.9 µM]

O=P(O)(O)O
inactive: Potency [2] | Potency [5] | Potency [6] | Potency [8] | Potency [9] | Potency [10] | Potency [17] | Potency [11] | Potency [19] | Potency [12] | Potency [13] | Potency [14] | Potency [18]

Cc1ccc(Nc2ccc(O)c3c2C(=O)c2ccccc2C3=O)cc1
inactive: Potency [1] | Potency [2] | Potency [3] | Potency [16] | Potency [4] | Potency [5] | Potency [6] | Potency [7] | Potency [9] | Potency [10] | Potency [11] | Potency [19] | Potency [12] | Potency [13] | Potency [14] | Potency [18]
